Shown are actives, neighbours in structure and some others; about 11% of the full set was active somewhere.
VDR inhibitor = Inhibitors of the vitamin D receptor (VDR): qHTS. Vitamin D3 receptor (Homo sapiens), P11473. VDR-SRC2-3 peptide fluorescence polarization, 2 h. Potency, µM, for inactives: max response, negative = inhibition, actives largely listed as inhibitors. 400,000 tested, 0.93% active; also: % is scaled to controls: 0 for no effect and ±100 for the full control effect
Target sequence (P11473 whole entry, looked up): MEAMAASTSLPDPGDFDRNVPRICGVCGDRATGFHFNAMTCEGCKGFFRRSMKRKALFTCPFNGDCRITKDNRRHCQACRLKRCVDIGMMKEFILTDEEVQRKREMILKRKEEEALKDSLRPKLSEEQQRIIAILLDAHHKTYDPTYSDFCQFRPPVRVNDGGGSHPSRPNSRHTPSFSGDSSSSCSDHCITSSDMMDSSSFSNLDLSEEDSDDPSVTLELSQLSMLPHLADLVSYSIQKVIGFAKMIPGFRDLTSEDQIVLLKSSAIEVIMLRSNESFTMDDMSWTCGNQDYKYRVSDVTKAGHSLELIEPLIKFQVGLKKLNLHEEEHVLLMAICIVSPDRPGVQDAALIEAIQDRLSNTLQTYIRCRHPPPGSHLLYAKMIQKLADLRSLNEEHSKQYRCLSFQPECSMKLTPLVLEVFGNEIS
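Inhibition of the VDR/SRC2-3 peptide interaction is quantified by fluorescence polarization. Compounds (23 nl, pintool) incubate with the reagents for 2 hours at ambient room temperature.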
BAZ2B inh = qHTS Assay for Inhibitors of BAZ2B | Bromodomain adjacent to zinc finger domain protein 2B (Homo sapiens), Q9UIF8 | AlphaScreen BAZ2B-H3K14Ac peptide displacement | Potency, µM (titrated, usually from 114 µM), inactives show at the top dose activity change, negative = inhibition, actives largely listed as inhibitors | 360,000 tested, 4.4% active | AID 504333, 2011; also: % is scaled to controls: 0 for no effect and ±100 for the full control effect; nearly all actives have a fitted effect of over 60% in size
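BAZ2B (50 nM) with biotin-H3(5-23)K14Ac peptide (50 nM) in PBS pH 7.4, 0.01% Tween-20, preformed 30 min, then compound 30 min at room temperature; top concentration 110uM. AlphaScreen streptavidin donor/nickel chelate acceptor beads (10 ug/mL final), 20 min dark, signal read.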
JMJD2A Tudor = qHTS Assay for Inhibitors of JMJD2A-Tudor Domain; AlphaScreen JMJD2A-Tudor / H3K4me3 peptide binding; Potency, µM (titrated, usually from 114 µM), inactives show at the highest dose activity change, negative = inhibition, usual class: inhibitors; 390,000 tested, 4.4% active; also: % is scaled to controls: 0 for no effect and ±100 for the full control effect; nearly all actives have a fitted effect of over 50% in size
G9a inh = qHTS Assay for Inhibitors of Histone Lysine Methyltransferase G9a; Histone-lysine N-methyltransferase EHMT2 (Homo sapiens), Q96KQ7; 350,000 tested, 8.8% active; Potency, µM (doses to about 102 µM), inactives show at the top dose activity, negative = inhibition, most hits filed as inhibitors; AID 504332, 2011; G9a H3K9 monomethylation, AlphaScreen, 2 h; also: % is scaled to controls: 0 for no effect and ±100 for the full control effect; nearly all actives have a fitted effect of over 75% in size
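AlphaScreen read-out: biotin-H3K9 peptide (500 nM) methylation by 20 nM enzyme with 20 uM SAM, 2 h at room temperature after 15 min compound preincubation; anti-monomethyl H3K9 antibody plus donor/acceptor beads, 10 min dark.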
PLK1 PBD inh = qHTS for Inhibitors of PLK1-PDB (polo-like kinase 1 - polo-box domain): Primary Screen; 360,000 tested, 2.8% active; Potency, µM, inactives show max response, negative = inhibition, hits mostly inhibitors; AID 720504, 2013; Plk1 PBD binding of FITC phosphopeptide, fluorescence polarization; Serine/threonine-protein kinase PLK1 (Homo sapiens), P53350; also: series mostly up to about 57 µM; % is scaled to controls: 0 for no effect and ±100 for the full control effect; nearly all actives have a fitted effect of over 65% in size
HP1b chromo inh = HTS for Inhibitors of HP1-beta Chromodomain Interactions with Methylated Histone Tails. Chromobox protein homolog 1 (Homo sapiens), P83916. AlphaScreen HP1-beta / biotin-H3K9me3 peptide binding. Potency, µM (titrated, usually from 114 µM), inactives show at the highest dose activity change, negative = inhibition, most hits filed as inhibitors. 390,000 tested, 0.56% active; also: nearly all actives have a fitted effect of over 70% in size
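HP1-beta protein (50 nM final) preincubated 30 min at room temperature with biotinylated H3(1-18)K9me3 peptide (50 nM) in PBS pH 7.4, 0.01% Tween-20, then compound added for 30 min. AlphaScreen streptavidin donor/nickel chelate acceptor beads (10 ug/mL final), 30 min dark, luminescence read.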
An asterisk follows results filed as active; ? = inconclusive; . = no result shown; [ ] = remark or other dose. Calls follow the shape of the dose curve; as a rule, active = well fitted curve in the direction sought with a large enough effect; inconclusive = small, poorly fitted or top-dose-only effect, or another doubt; inactive = no such curve, though single readings can be large; an effect the other way counts as inactive or inconclusive. Potency is read from the fitted curve at half-maximal effect.

SMILES	VDR inhibitor	BAZ2B inh	JMJD2A Tudor	G9a inh	PLK1 PBD inh	HP1b chromo inh
O=c1[nH]c(CN2CCN(S(=O)(=O)c3ccc4ccccc4c3)CC2)nc2ccccc12	-3%	-5%	?	21%	2%	24%
O=C(NNS(=O)(=O)c1ccc([N+](=O)[O-])cc1)c1ccc([N+](=O)[O-])cc1	-5%	-19%	1.3µM*	17%[2.33 µM]	-8%	?
CCOC(=O)C1=C(CSc2nc(-c3ccncc3)ccc2C#N)OC(N)=C(C#N)C1c1ccc(OC)cc1 (stereo not drawn)	8%	?	?	40µM*	0%	8%
O=[N+]([O-])c1cccc(/C=N/n2cnnc2)c1O	-10%	-7%	-16%	15%[59 µM]	-12%	48%
CC1C[N+](=C2C=C(N3CCOCC3)CC(C)(C)C2)CC(C)O1 (stereo not drawn)	0%	-38%	?	-7%[12.7 µM]	?	25µM*
COc1ccc(N2CCN(C(CNC(=O)CC(C)C)c3ccc4c(c3)OCO4)CC2)cc1 (stereo not drawn)	11%	-24%	?	11µM*	.	3%[57 µM]
COc1ccccc1N1CCCSC1=Nc1ccccc1	.	.	.	.	8%	.
COC(CNC(=O)C1CCN(C(=O)c2cc3oc(C)cc3n2Cc2c(F)cccc2Cl)CC1)OC	4%	-11%	-9%	32µM*	-3%	13%
Cc1ccc2c(Cl)cc(Cl)c(OCC(=O)Nc3cccc(S(=O)(=O)N(C)C)c3)c2n1	15%	5%	-1%	17%[59 µM]	0%	36%
O=C(COC(=O)CNC(=O)c1sc2ccccc2c1Cl)Nc1cc(Cl)cc(Cl)c1	8%	-13%	-17%	-20%	-11%	-2%
CC1CCCN(C(=O)C(C)Nc2cc(Cl)ccc2N2CCOCC2)C1 (stereo not drawn)	134%	?	?	40µM*	?	2%
Cn1c(CC(=O)Nc2ccc(F)cc2)nnc1SCC(=O)Nc1nncs1	13%	9%	2%	22%	-2%	38%
COc1ccccc1-c1ocnc1C(=O)Nc1ccc(N2CCOCC2)cc1N1CCOCC1	-13%	-15%	?	50µM*	-14%	-13%
COc1ccc2c(c1)sc(N)[n+]2Cc1cc(C)cc2cccnc12	-27%	-10%	-20%	50µM*	1%	2%
O=C(Nc1nc2nc(-c3ccccc3)cc(=O)n2[nH]1)c1ccc(F)cc1	-2%	79µM*	-10%	15%[12.7 µM]	.	30%
Cc1cc(C)c2c(c1)NC(C(=O)O)C1CC=CC21 (stereo not drawn)	57%	11µM*	13µM*	.	3µM*	20µM*
Cc1sc(NC(=S)NC(=O)c2ccco2)c(C#N)c1C	6%	-2%	-11%	35µM*	?	28%
C[C@@H](O)C1NC(=O)[C@H](CCCCN)NC(=O)c2cc([N+](=O)[O-])cc(F)c2NCCCC[C@@H](C(N)=O)NC1=O (stereo partly drawn)	2%	-27%	-24%	?	-4%	18%
CCC(CC)C(=O)Nc1cccc(/C(C)=N/NC(=O)c2c(Br)cnn2C)c1	1%	-1%	7%	-3%	-2%	53%
COc1ccc(/C=N/n2c(C3CCCCC3)n[nH]c2=S)c(OC)c1	-25%	?	40µM*	14µM*	-9%	-8%
CC1=NN(c2ccc(S(=O)(=O)O)cc2Cl)C(=O)C1	?	-2%	?	.	?	-1%
CC(=O)c1c(O)c(C)c(O)c2c1OC1=CC(=O)C(C(C)=O)C(=O)[C@@]12C (stereo partly drawn)	-13%	-27%	-32%	50µM*	13%	15%
N#CC1(Nc2ccc3ccccc3c2)CCCC1	1%	.	?	.	-16%	?
COc1cccc(CNC(=O)CN2C(=O)N(c3cccc(Cl)c3)S(=O)(=O)c3ccccc32)c1OC	18%	4%	-8%	4%[59 µM]	.	46%
O=C(COC(=O)c1ccc([N+](=O)[O-])s1)Nc1ncc(C(F)(F)F)cc1Cl	-18%	?	?	?	?	?
